Inconclusive results are not listed. Entries that show only a call come without a potency. Active and inactive are the calls of the source. Calls come from the whole dose curve; as a rule, active = well fitted activation curve with a large enough effect in the repeat runs; inconclusive = weak or mixed curves; inactive = flat fitted curve, though single readings scatter.
Potency is the fitted concentration of half-maximal effect.

This assay in a line: A CellTox Green Cytotoxicity Assay to monitor cytotoxicity in HEK293 cells - 40 hour (AID 1224871). Note: nearly all actives have a fitted effect of over 45% in size. To be noted: CellTox Green fluorescence; series mostly up to 76.8 µM. From the text:
National Center for Advancing Translational Sciences [NCATS]
NIH Chemical Genomics Center [NCGC]
U.S. Environmental Protection Agency [EPA]
National Institutes of Environmental Health Sciences [NIEHS]
National Toxicology Program [NTP]
Cell-based models are critical for drug discovery. Determining the natural cytotoxic effects resulting from test compounds is an essential research activity. A CellTox Green Cytotoxicity Assay to monitor cytotoxicity in real time of continues cell culture during 40 hours of the compound treatment was used to screen Tox21 10K library compounds in Hek293 cells. CellTox Green Cytotoxicity Assay is a nonlytic, homogeneous, biofluorescent method to measure cytotoxicity in cell culture after experimental manipulation. The assay system uses a proprietary asymmetric cyanine dye that is excluded from viable cells but preferentially stains the dead cell's DNA. […] Viable cells produce no appreciable increases in fluorescence. Therefore, the fluorescence signal produced by the binding interaction with dead cell DNA is proportional to cytotoxicity.
The mixture of Hek293 cell suspension and reagents were dispensed at 600cells/6 ul/well in 1536-well tissue culture treated black solid bottom plates using a Multidrop dispenser. After the assay plates were incubated at a 37 C/5% CO2 incubator for 5 hours, 23 nL of compounds dissolved in DMSO, positive and negative controls was transferred to the assay plate by a pintool work station. The plates were incubated at 37 C for 40 hours. The fluorescence intensity were measured at 0h, 8h, 16h, 24h, 32h and 40h time points using ViewLux plate reader during compound treatment.
On to `CC(C)COCC(CN(Cc1ccccc1)c1ccccc1)N1CCCC1` (stereo not given), for which the Potency was 21.3 µM (active).

`O=C1CCCCCCCCCCOCCCCO1`: the Potency was 49 µM (active).

As for `COc1cc(C(=O)NC2CCN(C)CC2)ccc1Nc1ncc2c(n1)N(C1CCCC1)CC(F)(F)C(=O)N2C`, the Potency was 35.7 µM (active).

As for `O=C(Nc1cccc2c(=O)cc(-c3nn[nH]n3)oc12)c1ccc(OCCCCc2ccccc2)cc1`, the Potency result is “inactive”.

As for `N#CCCN(CCO)CCO`, the Potency entry is “inactive”.

Regarding `CN1C(=O)N(c2ccccc2Br)Cc2cnc(Nc3ccc4c(c3)OCC(CO)O4)nc21` (stereo not given), the Potency entry is “inactive”.

In the case of `CC(C)C=O`, the Potency entry is “inactive”.

With `O=c1cc(-c2ccccc2)oc2cc(O)cc(O)c12`, the Potency result is “inactive”.

For the compound `Cc1ccc(Cl)c(Nc2ccccc2C(=O)O)c1Cl`, the Potency entry was “inactive”.

For `C[C@@]12CCC[C@H]1[C@@H]1CC[C@H]3C[C@@H](O)CC[C@]3(C)[C@H]1CC2`, the Potency entry is “inactive”.

`OC1(c2ccccc2)CCNCC1`: the Potency result was “inactive”.

Consider `CCCCCCCCC(CCCCCC)C(=O)O` (stereo not given), for which the Potency result is “inactive”.

Regarding `CN1CCCC(CC2c3ccccc3Sc3ccccc32)C1` (stereo not given), the Potency is 23.9 µM (active).

Take `CCCCCCCCCI`: the Potency result was “inactive”.

Regarding `COc1ccccc1NC(=O)c1cc2ccccc2cc1O`, the Potency result is “inactive”.

For `CS(=O)(=O)c1ccc(-c2cn3ccccc3n2)cc1`, the Potency result is “inactive”.

As for `O=[N+]([O-])c1ccc(Nc2ccc(Nc3ccccc3)c(S(=O)(=O)O)c2)c([N+](=O)[O-])c1`, the Potency entry was “inactive”.

As for `O=c1c(O)c(-c2ccc(O)cc2)oc2cc(O)cc(O)c12`, the Potency entry is “inactive”.

Turning to `CC(C)=CC(=O)C=C(C)C`, the Potency entry is “inactive”.

Take `CC(C)(c1ccccc1)c1ccccc1`: the Potency was 51.1 µM (active).

As to `Nc1ccc(N=Nc2ccccc2)c(N)c1`, the Potency result is “inactive”.

`CC1(C)S[C@@H]2[C@H](NC(=O)C(c3ccccc3)S(=O)(=O)O)C(=O)N2[C@H]1C(=O)O` (stereo not given in full): the Potency entry was “inactive”.

`CCCCCC#CC(=O)OC`: the Potency entry is “inactive”.

`O=C(OC(=O)c1ccccc1)c1ccccc1`: the Potency result is “inactive”.

Take `CC[C@]1(O)C[C@H]2CN(CCc3c([nH]c4ccccc34)[C@@](C(=O)OC)(c3cc4c(cc3OC)N(C=O)[C@H]3[C@@](O)(C(=O)OC)[C@H](OC(C)=O)[C@]5(CC)C=CCN6CC[C@]43[C@@H]65)C2)C1`: the Potency entry was “inactive”.

As for `Cc1cccc(O)c1N`, the Potency entry was “inactive”.

Regarding `C1C[C@@H]2[C@H]3CC[C@H](C3)[C@@H]2C1`, the Potency result was “inactive”.

On to `Cc1ccccc1N=C(N)Nc1ccccc1C`, for which the Potency entry was “inactive”.

For the compound `CCC1NC(=O)c2cc(S(N)(=O)=O)c(Cl)cc2N1` (stereo not given), the Potency result was “inactive”.

For `C[C@@H](CN(C)C)CN1c2ccccc2Sc2ccccc21`, the Potency is 16.9 µM (active).

As to `CO/N=C(/C(=O)N[C@@H]1C(=O)N2C(C(=O)O)=C(COC(N)=O)CS[C@H]12)c1ccco1`, the Potency result was “inactive”.

As to `CN1C(=O)c2ccccc2C1=O`, the Potency result was “inactive”.

For `NCCNCCO`, the Potency result was “inactive”.

With `O=C(CCc1ccc(O)cc1)c1c(O)cc(O)cc1O`, the Potency entry was “inactive”.

Turning to `O=C1c2ccccc2C(=O)N1CCc1noc(-c2ccc(CN3CCCCCC3)s2)n1`, the Potency was 40 µM (active).

Take `O=C1Cc2cc(Cl)ccc2N1`: the Potency result is “inactive”.

Consider `CC(=O)Oc1ccc([N+](=O)[O-])cc1CCl`, for which the Potency entry was “inactive”.

As for `O=C(Cn1ccnc1[N+](=O)[O-])NCCO`, the Potency result was “inactive”.

For the compound `C=CC(=O)OCC1CC2CC1C1CCC(COC(=O)C=C)C21` (stereo not given), the Potency was 49 µM (active).

`Clc1ccc(Nc2nnc(Cc3ccncc3)c3ccccc23)cc1`: the Potency entry was “inactive”.

The record behind these values is PubChem BioAssay (Tox21).
